Inconclusive results are not listed. Entries that show only a call come without a potency. Activity calls are given as the source filed them. Calls follow the shape of the dose curve; as a rule, active = well fitted activation curve with a large enough effect in the repeat runs; inconclusive = weak or mixed curves; inactive = no such curve, though single readings can be large or run the other way. Positions of bridges follow the written chain, without caps; N, C: chain ends. Non-standard residues stand in square brackets, D forms with d. Residues, ends and D or L forms follow the SMILES beside them. *: point of attachment. X1 = CC[C@@H](C)[C@@H](N)C1=N[C@H](C(=O)*)CS1; d(aIle) = CC[C@H](C)[C@@H](N)C(=O)O; dOrn = NCCC[C@@H](N)C(=O)O
The compounds below were run against Aryl hydrocarbon receptor (Homo sapiens) (UniProt P35869) (assay: qHTS assay to identify small molecule that activate the aryl hydrocarbon receptor (AhR) signaling pathway (AID 743085; also: nearly all actives have a fitted effect of over 15% in size;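 as to activation: HG2L7.5c1 human HepG2 liver cells with stably integrated DRE-driven firefly reporter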)). Conditions: HepG2 AhR-luc (HG2L7.5c1), luciferase, 24 h; series mostly up to 70.3 µM.
Method in brief: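 Compounds were tested in HepG2 hepatocellular carcinoma cells harbouring a stably integrated luciferase gene under control of 20 DREs. Increased reporter signal after 24 h treatment at 37C was taken as AhR activation.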
Potency is read from the fitted curve at half-maximal effect.

Aryl hydrocarbon receptor (Homo sapiens), sequence (P35869 whole entry, looked up): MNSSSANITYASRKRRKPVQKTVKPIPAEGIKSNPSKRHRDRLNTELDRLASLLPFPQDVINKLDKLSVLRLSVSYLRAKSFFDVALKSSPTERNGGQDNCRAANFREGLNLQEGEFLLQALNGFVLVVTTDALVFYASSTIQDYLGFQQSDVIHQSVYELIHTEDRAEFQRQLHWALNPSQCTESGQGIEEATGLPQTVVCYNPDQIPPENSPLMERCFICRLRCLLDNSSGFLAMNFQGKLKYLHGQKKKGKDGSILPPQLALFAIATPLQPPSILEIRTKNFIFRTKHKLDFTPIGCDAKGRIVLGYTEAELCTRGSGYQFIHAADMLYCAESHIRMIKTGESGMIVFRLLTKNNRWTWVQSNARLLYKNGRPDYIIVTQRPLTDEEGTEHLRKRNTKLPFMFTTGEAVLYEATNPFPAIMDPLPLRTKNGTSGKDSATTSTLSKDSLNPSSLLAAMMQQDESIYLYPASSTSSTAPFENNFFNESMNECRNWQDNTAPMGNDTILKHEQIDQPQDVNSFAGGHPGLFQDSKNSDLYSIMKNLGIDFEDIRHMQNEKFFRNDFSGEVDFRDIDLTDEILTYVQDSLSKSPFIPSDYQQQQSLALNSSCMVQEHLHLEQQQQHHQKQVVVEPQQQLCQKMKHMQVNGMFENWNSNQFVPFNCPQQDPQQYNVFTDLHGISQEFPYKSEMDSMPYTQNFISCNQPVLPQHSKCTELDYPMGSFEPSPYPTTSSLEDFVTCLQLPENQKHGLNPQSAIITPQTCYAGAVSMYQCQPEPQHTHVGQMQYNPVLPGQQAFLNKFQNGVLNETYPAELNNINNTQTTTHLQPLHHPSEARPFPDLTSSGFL

SMILES | Potency
C/C(=C\C(=O)OCCCCCCCCC(=O)O)C[C@@H]1OC[C@H](C[C@@H]2O[C@H]2[C@@H](C)[C@H](C)O)[C@@H](O)[C@H]1O | inactive
CC(C)[C@H](NC(=O)[C@H](CC(=O)O)NC(=O)[C@H](CCCCN)NC(=O)[C@@H](N)CCCN=C(N)N)C(=O)N[C@@H](Cc1ccc(O)cc1)C(=O)O (H-RKDVY-OH) | inactive
NC(=O)[C@@H]1CCCN1C(=O)[C@H](Cc1cnc[nH]1)NC(=O)[C@@H]1CCC(=O)N1 | inactive
CC[C@H]1OC(=O)[C@H](C)C(=O)[C@H](C)[C@@H](O[C@@H]2O[C@H](C)C[C@H](N(C)C)[C@H]2O)[C@](C)(OC)C[C@@H](C)C(=O)[C@H](C)[C@H]2N(CCCCn3cnc(-c4cccnc4)c3)C(=O)O[C@]12C | inactive
C[N+](C)(C)CCOP(=O)(O)OP(=O)([O-])OC[C@H]1O[C@@H](n2ccc(N)nc2=O)[C@H](O)[C@@H]1O | inactive
Cc1cnc(C(=O)O)c[n+]1[O-] | inactive
C=CC1=C(C(=O)O)N2C(=O)[C@@H](NC(=O)/C(=N/OCC(=O)O)c3csc(N)n3)[C@H]2SC1 (stereo in doubt) | inactive
O=P(O)(O)C(O)(Cn1ccnc1)P(=O)(O)O | inactive
C=CC[N+]1([C@H]2C[C@H]3[C@@H]4CC[C@H]5C[C@H](O)[C@@H](N6CCOCC6)C[C@]5(C)[C@H]4CC[C@]3(C)[C@H]2OC(C)=O)CCCC1 | inactive
CC[C@@H](C)[C@@H](N)C1=N[C@H](C(=O)N[C@@H](CC(C)C)C(=O)N[C@@H](CCC(=O)O)C(=O)N[C@@H](C(=O)N[C@@H]2CCCCNC(=O)[C@@H](CC(N)=O)NC(=O)[C@@H](CC(=O)O)NC(=O)[C@@H](Cc3cnc[nH]3)NC(=O)[C@@H](Cc3ccccc3)NC(=O)[C@@H]([C@H](C)CC)NC(=O)[C@@H](CCCN)NC2=O)[C@@H](C)CC)CS1 (X1-LE[d(aIle)][dK][dOrn][dI][dF][dH][dD][dN]; lactam 4-C) | inactive
Nc1cc(Cl)c(NC2=NCCN2)c(Cl)c1 | inactive
CCOc1ccc(NC(=S)Nc2ccc(OCC)cc2)cc1 | inactive
CCc1ncnc2cc(OC)c(OC)cc12 | inactive
Cc1cc(=O)c(C(=O)N[C@@H](C(=O)N[C@@H]2C(=O)N3C(C(=O)O)=C(CSc4nnnn4C)CS[C@H]23)c2ccc(O)cc2)c[nH]1 | inactive
CC12CCC(C[N+](C)(CCC[N+](C)(C)C)C1)C2(C)C (configuration not stated) | inactive
CN1C(=O)C[C@@H](C(=O)N[C@@H](Cc2cnc[nH]2)C(=O)N2CCC[C@H]2C(N)=O)NC1=O | inactive
COC(=O)[C@H]1[C@H]2C[C@H]3c4[nH]c5ccccc5c4CCN3C[C@H]2CC[C@@H]1O | 18.8 µM (active)
CC[C@@H](C)[C@H](N)C(=O)O | inactive
C/C(=C(/CCO)SSCC1CCCO1)N(C=O)Cc1cnc(C)nc1N (configuration not stated) | inactive

SMILES | Potency
C=C(Nc1ccc(OCC)cc1)Nc1ccc(OCC)cc1 | inactive
O=C(O)/C=C/C(=O)Nc1ccc(S(=O)(=O)Nc2nccs2)cc1 | inactive
CC(C)=CCC/C(C)=C/CC/C(C)=C/CC/C(C)=C/CC1=C(C)C(=O)c2ccccc2C1=O | 10.6 µM (active)
CO/N=C(\C(=O)N[C@@H]1C(=O)N2C(C(=O)O)=C(CSc3nc(C)c(CC(=O)O)s3)CS[C@H]12)c1csc(N)n1 | inactive
COc1ccc(/C=C/C(=O)O)cc1 | inactive
CO/N=C(\C(=O)N[C@@H]1C(=O)N2C(C(=O)[O-])=C(C[n+]3cccc4c3CCC4)CS[C@H]12)c1csc(N)n1 | inactive
NCC1CCC(C(=O)O)CC1 (configuration not stated) | inactive
CCN(CC)CCOC[C@H]1O[C@@H](O)[C@H](OCCN(CC)CC)[C@@H](O)[C@@H]1O | inactive
CCC(=O)OC(OP(=O)(CCCCc1ccccc1)CC(=O)N1C[C@H](C2CCCCC2)C[C@H]1C(=O)O)C(C)C (some centres not stated) | inactive
CC(C)=CCC/C(C)=C/CC/C(C)=C/CC/C=C(\C)CC/C=C(\C)CCC=C(C)C | inactive
CCCCCCCCCC(=O)NO | inactive
NCCO/C=C/[C@H](N)C(=O)O | inactive
N=C(N)n1cccn1 | inactive
Nc1c(CC(=O)O)cccc1C(=O)c1ccccc1 | inactive
Cc1ccc(C(C)(C)c2ccc(C)cc2)cc1 | inactive
CO[C@H]1C[C@H](O[C@H]2[C@H](C)[C@@H](O[C@@H]3O[C@H](C)C[C@H](N(C)C)[C@H]3O)[C@@H](C)C[C@]3(CO3)C(=O)[C@H](C)[C@@H](O)[C@@H](C)[C@@H](C)OC(=O)[C@@H]2C)O[C@@H](C)[C@@H]1O | inactive
CC[C@H]1OC(=O)C[C@@H](O)[C@H](C)[C@@H](O[C@@H]2O[C@H](C)[C@@H](O[C@H]3C[C@@](C)(O)[C@@H](O)[C@H](C)O3)[C@H](N(C)C)[C@H]2O)[C@@H](CC=O)C[C@@H](C)C(=O)/C=C/C(C)=C/[C@@H]1CO[C@@H]1O[C@H](C)[C@@H](O)[C@@H](OC)[C@H]1OC | inactive
O=C1c2c(O)cccc2[C@H]([C@@H]2O[C@H](CO)[C@@H](O)[C@H](O)[C@H]2O)c2cc(CO)cc(O)c21 | inactive

From PubChem BioAssay (Tox21)
